Data reported in PubChem BioAssay AID1851 (National Center for Advancing Translational Sciences (NCATS), 2009).
“And” between values parts separate entries of the source, which are not always exact repeats. Identical values can stand only once. Hit rate of the full screen: of about 16,000 compounds, about 5,800 (36%) were called active. Another 23% or so got no clear call; they are omitted. Calls come from the whole dose curve; as a rule, active = well fitted curve in the direction sought with a large enough effect; inconclusive = small, poorly fitted or top-dose-only effect, or effect the other way; inactive = no such curve, though single readings can be large or run the other way. The list shows a part of the results. More than one record can exist for a structure, and the calls need not agree.

The compounds below were run against Cytochrome P450 2C19 (Homo sapiens) (UniProt P33261) (assay: Cytochrome panel assay with activity outcomes). Conditions: recombinant CYP, pro-luciferin dealkylation, luminescence, p450-cyp2c19; series mostly up to 57.1 µM.
% is set by controls: 0 for no effect and ±100 for the full control effect.

Cytochrome P450 2C19 (Homo sapiens), sequence (P33261 whole entry, looked up): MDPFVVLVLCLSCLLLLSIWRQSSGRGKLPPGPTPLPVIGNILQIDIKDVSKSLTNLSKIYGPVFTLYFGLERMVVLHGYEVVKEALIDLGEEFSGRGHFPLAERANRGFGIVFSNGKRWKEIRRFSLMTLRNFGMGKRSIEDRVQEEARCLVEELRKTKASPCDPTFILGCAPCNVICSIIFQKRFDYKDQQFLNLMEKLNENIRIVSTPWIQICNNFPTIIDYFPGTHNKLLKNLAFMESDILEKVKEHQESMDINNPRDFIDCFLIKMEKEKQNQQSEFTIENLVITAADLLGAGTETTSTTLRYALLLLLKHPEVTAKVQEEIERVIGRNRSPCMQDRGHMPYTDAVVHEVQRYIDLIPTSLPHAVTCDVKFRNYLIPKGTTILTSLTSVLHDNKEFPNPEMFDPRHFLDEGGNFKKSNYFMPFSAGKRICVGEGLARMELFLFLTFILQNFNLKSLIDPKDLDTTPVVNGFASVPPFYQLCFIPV

SMILES	AC50	activity, negative = inhibition
COC(=O)Nc1nc2ccc(C(=O)c3cccs3)cc2[nH]1	–	-12.3% [at 25.6 µM] (inactive)
CCCn1c(=O)c2[nH]c(-c3ccc(OCC(=O)NCCN)cc3)nc2n(CCC)c1=O	inactive	–
Cc1ccc(OCC(O)Cn2c3ccccc3c3ccccc32)cc1 (centres undefined)	1.26 µM (active)	–
COC(=O)[C@H](CCSC)NC(=O)C/C=C\[C@@H](C)[C@@H](CO)OC	–	-1.07% [at 11.4 µM] (inactive)
O=C(Cc1ccc(Cl)cc1)NNC(=O)Nc1cccc2ccccc12	inactive	–
CCOC(=O)c1cc(C(=O)OCC)cc(-n2cc(O)c(C(=O)OCC)n2)c1	14.1 µM (active)	–
O=S(=O)(O)CCCc1cccc2ccccc12	–	21.3% [at 11.4 µM] (inactive)
Cn1ncc(Cl)c1C(=O)Nc1cccnc1	inactive	–
C[C@@H]1CC[C@@H]2C(=O)N3[C@@H](CC[C@@H](C)[C@@H]3c3ccc(-c4ccco4)cc3)C(=O)N2[C@H]1c1ccc(-c2ccco2)cc1	–	0.199% [at 11.4 µM] (inactive)
O=C(COC(=O)c1cccnc1Nc1cccc(C(F)(F)F)c1)NCc1ccc2c(c1)OCO2	3.55 µM (active)	–
CN(C)Cc1ccccc1-c1nccc(N(C)Cc2ccco2)n1	inactive	–
Cc1ccc(S(=O)(=O)N[C@H]2COC(=O)[C@@H](Cc3ccccc3)NC(=O)[C@@H](C)COC(=O)C/C=C\[C@@H]2C)cc1	–	32% [at 11.4 µM] (inactive)
Cc1ccc(C)c(/C(=N\N=C(N)N)C2CC2)c1	–	-19.5% [at 11.4 µM] (inactive)
CC(=O)OCCCN1c2ccccc2Nc2nnc(-c3ccccc3)cc21	7.08 µM (active)	–
CN(C)c1ccc(-c2nc(-n3ccnc3)c3ccccc3n2)cc1	2.51 µM (active)	–
O=C(CCCC(=O)OCC(=O)c1ccc(Cl)cc1Cl)Nc1cc(C(F)(F)F)ccc1Cl	8.91 µM (active)	–
CCCc1nnc(SCC(=O)O)n1/N=C/c1ccc2c(c1)OCO2	inactive	–
Cc1cc(O)c(C(C)C)cc1CN1CCCCC1	–	32.6% [at 11.4 µM] (inactive)
CC(C)CC1NC(=S)N(C2CCCCC2)C1=O (centres undefined)	7.94 µM (active)	–
O=S(=O)(c1ccccc1)N1CCC2(CCCN(c3ccccc3)C2)CC1	1.58 µM (active)	–
Cc1ccccc1CSc1nccn1-c1ccccc1	0.631 µM (active)	–
Cc1ccccc1CSc1nnc(-c2cccs2)n1Cc1ccco1	1.41 µM (active)	–
CC(C)Cc1nc(N2CCN(C(=O)c3ccccc3)CC2)c(C#N)c2c1CCC2	2.51 µM (active)	–

SMILES	AC50	activity, negative = inhibition
Oc1ccc2ccccc2c1CN(Cc1c(O)ccc2ccccc12)C1CCCCC1	1 µM (active)	–
CC[C@H]1C2=C3C(CC[C@H]4C(OCc5ccc(F)cc5C(F)(F)F)OC[C@](C)([C@@H]34)N(C(=O)OC(C)(C)C)C2)C(COC)C1COC (some centres undefined)	inactive	–
CCN1C(=O)[C@H]2[C@H]3[C@H](O)[C@H](O)C/C(=N/OCC(C)C)[C@H]3CC[C@@H]2C1=O	–	28.2% [at 11.4 µM] (inactive)
O=C(O)c1ccc(Sc2nnnn2-c2ccccc2)c([N+](=O)[O-])c1	inactive	–
CN(C)c1ncc2nc(-c3ccc(F)cc3)c(=O)n(CCc3ccccc3)c2n1	inactive	–
COc1cccc(-c2cncnc2Nc2ccc(F)cc2)c1	0.398 µM (active)	–
Cc1cccc(C)c1NC(=O)C[N+](C)(C)C	inactive and 15.8 µM (active)	–
C/C(CCC(=O)OC[C@@H]1O[C@H](C#Cc2ccccc2)C=C[C@@H]1Oc1ccc(C)cc1)=N/O[C@@H](C)c1cn([C@H](CO)Cc2ccccc2)nn1	3.98 µM (active)	–
CCN1CCCC1Cn1cnc2c([nH]c3ccc(C)cc32)c1=O (centres undefined)	inactive	–
COC(=O)c1cnn(C(=O)c2ccccc2Br)c1N	8.91 µM (active)	–
COC(=O)N1CCC2(CC1)CN(C(=O)Nc1cccc(C#N)c1)C2	inactive	–
O=c1c(-c2cc(F)cc(F)c2)nc2cnc(N3CCOCC3)nc2n1C[C@H]1CCCO1	inactive	–
COCC(=O)N1CCC2(CCN(Cc3ccccc3OC)CC2)CC1	inactive	–
CC(C)(CO)N1CCN(C(=S)Nc2ccccc2)CC1	–	4.38% [at 11.4 µM] (inactive)
COc1cccc(C2=NOC(C(=O)Nc3cccnc3)C2)c1 (centres undefined)	10 µM (active)	–
COc1ccc(C(=O)NC(=S)NC(C)(C)C)cc1Br	3.55 µM (active)	–
Cn1cc(C(=O)c2cccc(Cl)c2Cl)cc1C(=O)O	inactive	–
Cc1c(NC(=O)C(Sc2ccccc2)c2ccccc2)cccc1[N+](=O)[O-] (centres undefined)	0.891 µM (active)	–
NC(=Nc1ccccc1)NC(=O)c1nc(Cl)c(N)nc1N	inactive	–
CCOC(=O)c1c2c(n3ccccc13)C(=O)c1ccccc1C2=O	–	0.385% [at 11.4 µM] (inactive)
COC(=O)C/C=C\[C@@H](C)[C@@H](/C=N\OC[C@@H](O)COCc1ccco1)NS(=O)(=O)c1ccc(C)cc1	–	-9.48% [at 11.4 µM] (inactive)
N#CCSc1nc2ccc(N3CCCCC3)cc2c(=O)n1Cc1ccccc1	7.94 µM (active)	–
CS(=O)(=O)c1nc(-c2ccccc2)cc(-c2ccccc2)c1C#N	0.794 µM (active)	–

SMILES	AC50	activity, negative = inhibition
CNCCCCCCCCSc1nc(C(C)C)ccc1C(=O)c1cccs1	15.8 µM (active)	–
COc1ccccc1CN1CCC2(CC1)CCN(C(=O)c1c(C)noc1C)CC2	inactive	–
COc1cc(C2C(C#N)=C(N)N(c3sc4c(c3C#N)CCCC4)C3=C2C(=O)CC(C)(C)C3)cc(OC)c1OC (centres undefined)	10 µM (active)	–
CCc1ccc(N2CC(C)Cn3c2nc2c3c(=O)n(CCN3CCOCC3)c(=O)n2C)cc1 (centres undefined)	inactive	–
c1ccc(CNc2ccnc(-c3ccoc3)n2)cc1	3.98 µM (active)	–
Cc1cc(C(=O)Nc2ccc(N3CCOCC3)cc2)c2ccccc2n1	inactive	–
CCOc1ccc(C2=Nn3c(nnc3-c3ccco3)SC2)cc1	3.16 µM (active)	–
COc1cccc(Cn2c(=O)c(CCc3ccccc3)nc3cnc(N4CCN(C)CC4)nc32)c1	7.94 µM (active)	–
CCOC(=O)N/N=C1/C[C@@H](O)[C@@H](O)[C@@H]2[C@@H]3C(=O)N(c4cccc(Oc5ccccc5)c4)C(=O)[C@H]3CC[C@@H]12	–	-10.2% [at 11.4 µM] (inactive)
COc1ccc(C(=O)N2CCC[C@@]3(CCN(CC(C)C)C3)C2)cc1	inactive	–
Cc1cc(C)c(C#N)c(OCC(=O)c2ccc(Br)cc2)n1	3.16 µM (active)	–
CNCCc1ccccn1	inactive	–
O=C(NCc1ccccc1Cl)C1CCN(S(=O)(=O)N2CCC3(CC2)OCCO3)CC1	22.4 µM (active)	–
O=C(NCc1ccccn1)c1cc(-c2ccccc2Cl)on1	14.1 µM (active)	–
COc1ccc(CCN2C(=O)C(O)=C(C(=O)c3ccco3)C2c2cccs2)cc1OC (centres undefined)	inactive	–
CC(=O)NCCn1c(SCC(=O)NCc2ccco2)nc2ccccc2c1=O	1.12 µM (active)	–
Cc1ccc(C(=O)O)cc1N1C(=O)c2cccc3cc(Br)cc(c23)C1=O	14.1 µM (active)	–
N[C@@H](CC1=CS(=O)(=O)c2ccc(Cl)cc21)C(=O)O	–	-36.6% [at 11.4 µM] (inactive)
COCCn1c(=O)c(CCc2ccccc2)nc2cnc(OC)nc21	0.794 µM (active)	–
CCOc1ccc(NC(=O)c2ccc(Br)o2)c([N+](=O)[O-])c1	inactive	–
CCNc1ncc2nc(CCc3ccccc3)c(=O)n(Cc3ccc(F)cc3)c2n1	inactive	–
COc1ccc(CN(CCN(C)C)c2ccccn2)cc1	inactive	–
C=CCn1c(NCc2ccccc2)nc2ccccc21	3.16 µM (active)	–

SMILES	AC50	activity, negative = inhibition
O=C(Cc1ncc(C(F)(F)F)cc1Cl)Nc1cccc(Br)c1	2.82 µM (active)	–
CCC(=O)O[C@@]1(C(=O)SCF)[C@@H](C)C[C@H]2[C@@H]3C[C@@H](F)C4=CC(=O)C=C[C@@]4(C)[C@]3(F)[C@@H](O)C[C@]21C	inactive	–
Cc1nc2cnc(N3CCNCC3)nc2n(-c2ccccc2)c1=O	inactive	–
O=C1CN2CCN(CC2)CC(=O)Nc2ccc(cc2)S(=O)(=O)c2ccc(cc2)NC(=O)CN2CCN(CC2)CC(=O)Nc2ccc(cc2)S(=O)(=O)c2ccc(cc2)N1	–	-8.07% [at 11.4 µM] (inactive)
CCOC(=O)C1CCCN(S(=O)(=O)c2ccccc2)C1 (centres undefined)	4.47 µM (active)	–
Cc1[nH]c(N)nc(=S)c1CCC(=O)O	–	3.33% [at 11.4 µM] (inactive)
CCc1cc2c(nc1CC)CCN(CC/C(C)=N/O[C@@H](C)c1cc(-c3c(C)cc(C)cc3C)no1)C2	–	-42.9% [at 11.4 µM] (inactive)
CCOC(=O)c1[nH]c(C(=O)O)c(CCC(=O)OC)c1C	inactive	–
COc1ccc([C@H](O)c2ccccn2)cc1	–	-15.9% [at 11.4 µM] (inactive)
CN1CCCC[C@@H]1CCN1CCCCC1	–	26.3% [at 11.4 µM] (inactive)
OCCN=C1CCCc2c1[nH]c1ccc(Br)cc21	inactive	–
CCC(C(=O)NC(C)(C)C)N(C(=O)Cn1nnc(-c2cccs2)n1)c1cnc2ccccc2c1 (centres undefined)	31.6 µM (active)	–
CC(C)C(=O)Nc1ccc(C(=O)NNC(=O)CCCOc2ccc(Cl)cc2Cl)cc1	4.47 µM (active)	–
c1ccc2c(c1)C(=Nc1ccc(N=C3c4ccccc4-c4ccccc43)cc1)c1ccccc1-2	–	-36.8% [at 11.4 µM] (inactive)
CCN(C1CCCCC1)S(=O)(=O)c1ccc(S(=O)(=O)NCc2ccncc2)cc1	1.58 µM (active)	–
C[C@@H](CC(=O)O)[C@@H](N)C(=O)O	inactive	–
Cc1ccc2nc(-c3ccccc3)cc(C(=O)NCCCn3ccnc3)c2c1	2 µM (active)	–
CC(C)N1CCC(=NNC(=O)c2ccc(Br)o2)CC1	inactive	–
CN(C)Cc1ccccc1-c1nccc(Nc2ccc(F)cc2)n1	inactive	–
C=CCn1c(Cc2c[nH]c3ccccc23)nnc1SCC(=O)NCc1ccccc1	25.1 µM (active)	–
